In all, about 16,000 compounds went through this assay and about 4,000 (25%) were called active. Inconclusive results (about 26%) are left out. The list is a sample of the results. Unmarked numbers belong to inactive results. Calls come from the whole dose curve; as a rule, active = well fitted curve in the direction sought with a large enough effect; inconclusive = small, poorly fitted or top-dose-only effect, or effect the other way; inactive = no such curve, though single readings can be large or run the other way.
The compounds below were run against Cytochrome P450 2C9 (Homo sapiens) (UniProt P11712) (assay: Cytochrome panel assay with activity outcomes). Conditions: recombinant CYP, pro-luciferin dealkylation, luminescence, p450-cyp2c9; series mostly up to 57.1 µM; activity, negative = inhibition: at the top concentration.
Cytochrome P450 2C9 (Homo sapiens), sequence (P11712 whole entry, looked up): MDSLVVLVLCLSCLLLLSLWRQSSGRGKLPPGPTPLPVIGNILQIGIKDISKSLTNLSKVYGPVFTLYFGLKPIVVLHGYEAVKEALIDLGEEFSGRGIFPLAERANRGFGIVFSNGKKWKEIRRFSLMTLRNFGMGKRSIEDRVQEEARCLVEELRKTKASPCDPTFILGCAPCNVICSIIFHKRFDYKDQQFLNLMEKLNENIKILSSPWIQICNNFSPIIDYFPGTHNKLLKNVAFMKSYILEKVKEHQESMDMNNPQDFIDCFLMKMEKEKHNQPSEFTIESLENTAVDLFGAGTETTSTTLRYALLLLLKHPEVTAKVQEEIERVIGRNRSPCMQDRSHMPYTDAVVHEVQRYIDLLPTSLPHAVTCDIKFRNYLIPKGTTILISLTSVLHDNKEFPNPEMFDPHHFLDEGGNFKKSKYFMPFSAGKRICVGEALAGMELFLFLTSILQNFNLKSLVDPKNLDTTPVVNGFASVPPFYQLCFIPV
With `O[C@@H]1[C@@H](OCc2ccccc2)OC[C@H](O)[C@@H]1O` the activity, negative = inhibition was 0.912% [at 11.4 µM]. With `CN(C)CCCNC(=O)c1cc2c3ccccc3n(C)c2s1` the “activity, negative = inhibition” value was -7.37%. In the case of `CCCC[C@@H]1C[C@H]1C(NC(=O)c1ccccc1)c1ccccc1` (stereo partly drawn), the AC50 is reported as 7.94 µM (active). `CC1CCN(C(=O)CSc2nc3cccnc3n2C)CC1` was tested, and the “activity, negative = inhibition” value was -8.16%. With `CC1=CC(=C2C(=O)c3ccccc3C2=O)C=C(C)N1Cc1ccco1` the AC50 was 2.24 µM (active). With `CCc1cc(C(c2ccccc2OC)N2CCOCC2)c(NC(=O)c2ccccc2)s1` (stereo not drawn) the AC50 was 1.58 µM (active). Compound `CC1=C[N+](=O)c2ccccc2[N+]1=O` has an activity, negative = inhibition of -5.42% [at 11.4 µM]. `C[C@H](C(=O)c1ccncc1)c1ccccn1` was tested, and the activity, negative = inhibition was -11.4% [at 11.4 µM]. With `COc1ccc(-n2c(=O)cnc3cnc(N(C)C)nc32)cc1` the “activity, negative = inhibition” value was -5.06%. `CC(C)CN=C(N)N=C(N)N` showed an activity, negative = inhibition of -6.17% [at 11.4 µM]. In the case of `COC(=O)CSc1ncc(OC)c(OC)n1`, the “activity, negative = inhibition” value is reported as 6.45%. `Cc1noc(C)c1-c1cncnc1NCc1ccccc1` was tested, and the activity, negative = inhibition was 18.5% [at 2.29 µM]. In the case of `Clc1ccc([C@H](Cn2ccnc2)OCc2csc3c(Cl)cccc23)c(Cl)c1`, the AC50 is reported as 0.316 µM (active). `O=C(NCc1cccnc1)/C(=C/c1ccc(-c2cccc(Cl)c2)o1)S(=O)(=O)c1ccccc1` was tested, and the AC50 was 6.31 µM (active). With `COc1ccc(S(=O)(=O)NNC(=O)C2Cc3c(ccc4ccccc34)O2)cc1` (stereo not drawn) the AC50 was 7.94 µM (active). For `COc1cccc(-c2nccc(NCc3ccccc3)n2)c1`, the activity, negative = inhibition was -19.2% [at 2.29 µM]. With `CCN(CC)CCOc1ccc2nc(N(C)C)sc2c1` the “activity, negative = inhibition” value was -10.8%. With `CC(C)(C)c1nc(SCC(=O)Nc2ccc(N3CCOCC3)cc2)c2ccccc2n1` the AC50 was 7.94 µM (active). `C=CC[C@@H]1C=C[C@H](O/N=C(\C)CCN2CCc3nc(CC)c(CC)cc3C2)[C@H](CO)O1` showed an activity, negative = inhibition of -6.8% [at 11.4 µM]. For `CC(C)Oc1ccc(CNC(=O)CC(c2ccccc2)c2cc(Cl)ccc2O)cc1` (stereo not drawn), the AC50 was 2.24 µM (active). For `CCOc1c(OC(C)=O)ccc(/C=C2\N=C(SCC)SC2=O)c1[N+](=O)[O-]`, the AC50 was 5.62 µM (active). `Nc1cc(C(=O)O)[nH]c(=O)n1` showed an activity, negative = inhibition of 7.9% [at 11.4 µM]. `N[C@@H](Cc1nn[nH]n1)C(=O)O` gave an activity, negative = inhibition of -8.85% [at 11.4 µM]. In the case of `Cc1ccc([C@@]2(C)CC/C(=N/N=C3\CC[C@](C)(c4ccc(C)c(C)c4)c4cc(C)c(C)cc43)c3cc(C)c(C)cc32)cc1C`, the activity, negative = inhibition is reported as -6.14% [at 11.4 µM]. `CN1CCN(c2ncc3nc(-c4cccs4)c(=O)n(C[C@H]4CCCO4)c3n2)CC1` was tested, and the “activity, negative = inhibition” value was 16.1%. `O=c1[nH]c2cc(Cl)ccc2c(O)c1-c1ccc(Oc2ccccc2)cc1` was tested, and the AC50 was 12.6 µM (active). In the case of `Cc1nc2c(C#N)c(C)[nH]n2c(=O)c1Cc1ccccc1`, the AC50 is reported as 7.08 µM (active). For `CCOC(=O)N1CCN(C(=O)c2ccc(Cl)c(S(=O)(=O)N3CCOCC3)c2)CC1`, the “activity, negative = inhibition” value was -23.4%. For `Cc1ccc(OCC(=O)Nn2cnc3ccccc32)cc1`, the “activity, negative = inhibition” value was -22.6%. With `CC(=O)NC(NC(C)=O)c1ccc(Br)cc1` the “activity, negative = inhibition” value was -4.71%. With `Cn1c(=O)c2c3c(sc2n2cnnc12)CCC3` the “activity, negative = inhibition” value was -24.7%. In the case of `COc1ccc(CNC(=O)c2csc(Cc3ccc(OC)cc3)n2)cc1`, the AC50 is reported as 10 µM (active). With `CC(C)(CN)CN` the activity, negative = inhibition was 2.97% [at 11.4 µM]. With `CC(Sc1nc(-c2ccccc2)cc(C(F)(F)F)n1)C(=O)N1CCCCC1` (stereo not drawn) the AC50 was 8.91 µM (active). With `CO[C@@H]1COC(=O)C/C=C\[C@H](C)[C@H](OC)COC(=O)[C@H]2CCCN2C(=O)C/C=C\[C@H]1C` the “activity, negative = inhibition” value was 13.8% [at 11.4 µM]. In the case of `Cc1ccc(Sc2nc(C)cc(C)c2S(C)(=O)=O)cc1`, the AC50 is reported as 3.55 µM (active). In the case of `CCN=C(Nc1ccc(Cl)cc1)c1cccnc1`, the “activity, negative = inhibition” value is reported as -9.1%. `O=C(/C=C\c1ccc(O)c(O)c1)O[C@@H](Cc1ccc(O)c(O)c1)C(=O)O` was tested, and the “activity, negative = inhibition” value was -21.8%. With `CCC(=O)OCc1c(C(F)(F)F)nn(C)c1Sc1ccc(F)cc1` the AC50 was 10 µM (active). `CCOc1ccc(-n2c(C)nc3cc(C(=O)NCc4ccco4)ccc32)cc1` was tested, and the AC50 was 17.8 µM (active). `Cc1cc(Cl)ccc1Oc1ncc(-c2ccc(Cl)cc2)cn1` was tested, and the “activity, negative = inhibition” value was -15.3%. `COc1cccc(-c2cc(NCc3cccnc3)ncn2)c1` was tested, and the “activity, negative = inhibition” value was -28.7% [at 2.29 µM]. With `CN(C)CC[C@H](c1ccc(Cl)cc1)c1ccccn1` the “activity, negative = inhibition” value was 17.3%. `CCC1CCCCN1Cc1cc(OC)c(O)c([N+](=O)[O-])c1` (stereo not drawn) was tested, and the “activity, negative = inhibition” value was -0.234%. `O=C1CC[C@H](NC(=O)c2ccccc2)C(=O)N1` was tested, and the “activity, negative = inhibition” value was 5.14% [at 11.4 µM]. With `CCOc1ccc(OCCOc2ncnc3ccccc23)cc1` the AC50 was 17.8 µM (active). For `CC(C)NC(=O)N1CC2(CCN(S(=O)(=O)c3ccccc3)CC2)C1`, the “activity, negative = inhibition” value was -13.9%. In the case of `COc1ccc(NC(=O)CC2C(=O)N(c3cccc(OC)c3)C(=O)N2C2CCCCC2)cc1` (stereo not drawn), the AC50 is reported as 15.8 µM (active). `C[C@@H](C(=O)Cc1ccc2ccccc2c1)[C@@H]1C[C@@]1(C)[C@@H](NP(=O)(c1ccccc1)c1ccccc1)c1ccccc1` was tested, and the AC50 was 3.16 µM (active). `COc1ccccc1CNc1ncnc2ccc(-c3cccc(C#N)c3)cc12` gave an activity, negative = inhibition of -23.5% [at 2.29 µM]. In the case of `OC[C@H]1NC[C@H](O)[C@@H](O)[C@H]1O`, the “activity, negative = inhibition” value is reported as 22.1%. For `Cc1c(Br)c([N+](=O)[O-])nn1CC(=O)NCc1cccs1`, the “activity, negative = inhibition” value was -30.1%. With `C#CCSc1nncn1C(=O)/C=C/c1ccccc1` the AC50 was 3.98 µM (active). For `O=C(Oc1ccccc1)N1CCC2(CC1)CN(c1ccccc1)C2`, the “activity, negative = inhibition” value was -19%. With `COc1cccc(Nc2ncc3nc(-c4ccccc4)c(=O)n(Cc4cccs4)c3n2)c1` the “activity, negative = inhibition” value was -2.75%. `CN(C)Cc1c[nH]c2nc[nH]c(=O)c12` showed an activity, negative = inhibition of 4.29% [at 11.4 µM]. For `N=C(N)c1ccccc1`, the “activity, negative = inhibition” value was -4.84%. For `COc1ccc2c(c1)c(CC(=O)OCC(=O)O)c(C)n2C(=O)c1ccc(Cl)cc1`, the activity, negative = inhibition was -5.28% [at 25.6 µM].

Source: PubChem BioAssay AID1851 (National Center for Advancing Translational Sciences (NCATS), 2009)
% is set by controls: 0 for no effect and ±100 for the full control effect.
